ELG1 repair inh = ELG1-dependent DNA repair inhibition; 2.3% of 330,000 active; HEK293T ELG1-luciferase reporter, luminescence, 16 h; DNA damage induced by 5-fluorouridine; AID 504467; Potency, µM (titrated, usually from 46.1 µM), hits mostly inhibitors; further: nearly all actives have a fitted effect of over 55% in size
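Quantitative HTS, concentration-response format. 2,000 cells/well co-treated with 5-fluorouridine and compound, 16 hr in 5% CO2 at 37 °C; ONE-Glo luminescence read after 30 min.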
IL1B secr inh = blocks inflammasome-driven IL-1 beta release | THP-1 LPS/ATP IL-1B secretion, AlphaLISA, 16 h; hits give low values | activity change, % at 57.5 µM | 4.7% of 360,000 active; in the data active means activity change below about -50%; inconclusive means mostly about -30% to -49%
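Secreted IL-1B measured by AlphaLISA bead assay after 16 h compound exposure of THP-1 cells; compounds (final up to 57.5 uM) added 1 h before LPS (250 ng/mL) and ATP (1.25 mM) stimulation; lower signal means less secretion.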
Giardia killer = kills Giardia lamblia; Giardia lamblia trophozoite viability; activity change, % at 7.66 µM, hits read low; 0.15% of 340,000 active; AID 540267; in the data active means activity change below about -80%; inconclusive means between about -30% and that limit;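 further: parasites exposed to compound for two days anaerobically before the ATP read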
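Killing of trophozoites was scored by loss of ATP luminescence after a 48 hrs anaerobic exposure to compounds at 37 deg C, using 100 cells per well.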
TDP1 cell noCPT = qHTS for Inhibitors of human tyrosyl-DNA phosphodiesterase 1 (TDP1): qHTS in cells in absence of CPT; DT40 Tdp1-/- hTDP1 cells, no CPT, ATP luminescence, 48 h; Potency, µM (top dose mostly 46.2 µM), actives largely listed as inhibitors; 15% of 420,000 active; further: nearly all actives have a fitted effect of over 55% in size
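No-CPT arm: Tdp1-/-;hTDP1 DT40 cells (400/well) plus compounds, incubated ≥48 hr at 37 °C. Readout CellTiter-Glo luminescence.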
TDP1 inh = inhibitors of human tyrosyl-DNA phosphodiesterase TDP1. Q9NUW8. 0.28% of 350,000 active. Potency, µM (doses to about 130 µM), hits mostly inhibitors. recombinant TDP1, AlphaScreen DNA substrate cleavage; further: nearly all actives have a fitted effect of over 40% in size
Target sequence (Q9NUW8 whole entry, looked up): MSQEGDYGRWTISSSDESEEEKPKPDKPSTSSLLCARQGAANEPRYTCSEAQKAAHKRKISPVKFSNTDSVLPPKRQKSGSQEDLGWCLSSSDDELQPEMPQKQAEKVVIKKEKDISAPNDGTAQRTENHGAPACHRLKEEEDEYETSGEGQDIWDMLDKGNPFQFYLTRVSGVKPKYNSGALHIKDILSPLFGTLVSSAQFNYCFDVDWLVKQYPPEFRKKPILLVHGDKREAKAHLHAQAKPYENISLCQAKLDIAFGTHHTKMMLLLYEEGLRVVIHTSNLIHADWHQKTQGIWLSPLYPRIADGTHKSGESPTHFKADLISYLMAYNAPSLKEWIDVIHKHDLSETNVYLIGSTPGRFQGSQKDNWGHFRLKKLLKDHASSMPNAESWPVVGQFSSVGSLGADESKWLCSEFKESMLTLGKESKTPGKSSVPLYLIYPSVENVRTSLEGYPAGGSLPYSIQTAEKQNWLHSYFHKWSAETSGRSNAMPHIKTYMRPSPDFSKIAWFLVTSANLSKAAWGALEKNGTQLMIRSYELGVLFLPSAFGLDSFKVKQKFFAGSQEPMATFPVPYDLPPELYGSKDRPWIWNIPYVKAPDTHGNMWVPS
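Recombinant E. coli-expressed Tdp1 (1 nM) preincubated with compound 15 min at RT, then 5'-biotin/3'-phosphotyrosine-FITC DNA substrate (15 nM) added for 5 min. AlphaScreen beads (10 ug/ml) added, 10 min RT; tyrosine-FITC cleavage read as signal loss.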
TDP1 cell CPT = DT40-hTDP1 cell growth loss with CPT; chicken DT40 Tdp1-/-;hTDP1 cells + 20 nM CPT, ATP luminescence, 48 h; Potency, µM (series often up to 46.2 µM), usual class: inhibitors; 12% of 420,000 active; further: nearly all actives have a fitted effect of over 55% in size
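Chicken DT40 Tdp1-/- cells stably complemented with human TDP1 were seeded at 400 cells/well in medium containing 20 nM camptothecin, exposed to pin-transferred compounds, and grown at 37 °C for at least 48 hr. Viability was read as ATP luminescence.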
Each line names hits and unclear results; the compound was inactive in the other large screens; ! = not confirmed by another sample. An excerpt weighted towards active compounds, which were near 19% of everything screened. Unless noted, the call rests on the fitted dose curve; in most records, active means well fitted curve in the direction sought with a large enough effect; inconclusive means small, poorly fitted or top-dose-only effect, or another doubt; inactive means no such curve, though single readings can be large; an effect the other way counts as inactive or inconclusive.

COc1cccc(CN(C)C(=O)COc2ccc(C(=O)c3ccc(Cl)cc3)cc2)c1OC	TDP1 cell noCPT 23.1µM, TDP1 cell CPT inconclusive
Cc1cc(N2CCN(c3ccccc3)CC2)nc(-c2ccccc2O)n1	ELG1 repair inh inconclusive, TDP1 cell noCPT inconclusive, TDP1 cell CPT inconclusive
BrC/C=C/CBr	none (no result: ELG1 repair inh, IL1B secr inh, Giardia killer, TDP1 cell noCPT, TDP1 cell CPT)
Cc1cc(NC(=O)CSc2ccccc2)no1	none
COc1ccc(-n2nc(C(=O)NCC(=O)N3CCCCCC3)c3ccccc3c2=O)cc1	none
Cc1cccc(/C=N/N(CCO)C2=NS(=O)(=O)c3ccccc32)c1	TDP1 cell noCPT inconclusive, TDP1 cell CPT inconclusive
CCOc1cc(/C=N\Nc2ncc(F)c(N3CCOCC3)n2)ccc1Oc1nc(Cl)ncc1F	ELG1 repair inh 23µM, IL1B secr inh -83, TDP1 cell noCPT 1.8µM, TDP1 cell CPT 5.2µM
COc1ccc(C)cc1NC(=O)c1nnn(-c2c(C)cccc2C)c1C	TDP1 cell noCPT 16µM, TDP1 cell CPT inconclusive (no result: ELG1 repair inh, IL1B secr inh, Giardia killer)
Cc1ccccc1OCC(=O)Nc1ccccc1-c1ccccc1NC(=O)COc1ccccc1C	TDP1 cell noCPT 15µM, TDP1 cell CPT inconclusive
COc1cc2c(c(OC)c1)C(c1cc(OC)c(OC)c(OC)c1)CC(=O)N2 (stereo not given)	none (no result: ELG1 repair inh, IL1B secr inh, Giardia killer)
CC(=O)Nc1ccc(NC(=O)Cn2cnc3c(cnn3C(C)(C)C)c2=O)cc1	ELG1 repair inh inconclusive
c1ccc(Nc2ccccn2)cc1	TDP1 cell noCPT 26µM, TDP1 cell CPT inconclusive
COc1cccc(OC)c1C(=O)NC(=S)Nc1ccc2c(c1)OCCO2	ELG1 repair inh inconclusive, TDP1 cell noCPT inconclusive
Cc1cc(N2CCN(C(c3ccccc3)c3ccccc3)CC2)n2ncnc2n1	TDP1 cell noCPT inconclusive, TDP1 cell CPT 23.1µM (no result: ELG1 repair inh)
O=C1COc2ccc(-c3cc(-c4ccc(Cl)cc4)c4c(n3)-c3ccccc3OC4)cc2N1	TDP1 cell noCPT 2.31µM, TDP1 cell CPT 1.03µM (no result: ELG1 repair inh, IL1B secr inh, Giardia killer)
COc1ccc(S(=O)(=O)Cc2ccc(C(=O)N3CCN(c4cc(C)ccc4C)CC3)o2)cc1	TDP1 cell noCPT inconclusive, TDP1 cell CPT inconclusive
C=CCOc1ccc(CN(C)CC(O)COc2ccc(CCC(C)=O)cc2)cc1 (stereo not given)	TDP1 cell noCPT 16µM, TDP1 cell CPT inconclusive
CCOC(=O)c1c(-c2cccs2)csc1NC(=O)CN1CCOCC1	ELG1 repair inh inconclusive, TDP1 cell noCPT 20.6µM, TDP1 cell CPT inconclusive
COC(=O)CCC/C=C1/SCC(NC(=O)c2ccccc2)C1=O (stereo not given)	TDP1 cell noCPT 16µM, TDP1 cell CPT 26µM
Cc1nn(-c2ccc(N3CCCC3)nn2)c(C)c1CCC(=O)NCc1ccccc1F	none (no result: ELG1 repair inh, IL1B secr inh, Giardia killer)
[2H]c1c([2H])c([2H])c(C(=O)c2sc(N3CCCCCC3)nc2-c2ccccc2)c([2H])c1[2H]	TDP1 cell noCPT 16.4µM, TDP1 cell CPT inconclusive
CCOC(=O)c1c(-c2cccs2)csc1NC(=O)CC(C)C	TDP1 cell noCPT 20.6µM, TDP1 cell CPT 18.4µM (no result: TDP1 inh)
CCCc1nnc2n1N=C(c1ccc([N+](=O)[O-])cc1)CS2	ELG1 repair inh inconclusive
O=C(c1ccccc1)c1cc([N+](=O)[O-])ccc1N1CCOCC1	ELG1 repair inh inconclusive, TDP1 cell noCPT 0.82µM, TDP1 cell CPT 0.73µM
CCCCN(C)CCNC(=O)c1nn(-c2ccc(OC)c(Cl)c2)c(=O)c2c1c1ccccc1n2C	TDP1 cell noCPT 18.4µM, TDP1 cell CPT inconclusive (no result: ELG1 repair inh, IL1B secr inh, Giardia killer)
O=C(CSc1nc2ccccc2o1)Nc1nncs1	Giardia killer inconclusive
COc1ccc(OCC(O)Cn2c(Nc3ccccc3)nc3c2c(=O)n(C)c(=O)n3C)cc1 (stereo not given)	ELG1 repair inh inconclusive
COc1cc(NC(=O)c2cccc3c2C(=O)N(C2CCCCC2)C3)cc(OC)c1OC	ELG1 repair inh 4.6µM, IL1B secr inh -60, TDP1 cell noCPT 7.3µM, TDP1 cell CPT 23µM
COc1ccc(NC(=O)c2oc3ccccc3c2NC(=O)COc2ccc(C(C)C)cc2)c(OC)c1	none (no result: ELG1 repair inh, IL1B secr inh, Giardia killer)
